According to PubChem BioAssay AID1645855 (Buhrlage Lab, Dana-Farber Cancer Institute and Novartis …, 2021):
About 3,100 (6.6%) of roughly 47,000 compounds were called active. No stated cut-off is given here; in the data, active means inhibition above about 30%; inactive means the rest. The list comes from a sample in which actives are over-represented; it also holds similar structures and randomly drawn compounds.

Each molecule was assayed against Ubiquitin carboxyl-terminal hydrolase 17-like protein 5 (Homo sapiens) (UniProt A8MUK1) (assay: inhibitors of human USP17 deubiquitinase (AID 1645855)). Settings: purified USP17, Ub-rhodamine cleavage fluorescence, 3 h; at 50 µM; active compounds read high.
Chain of Ubiquitin carboxyl-terminal hydrolase 17-like protein 5 (Homo sapiens) (A8MUK1 whole entry, looked up): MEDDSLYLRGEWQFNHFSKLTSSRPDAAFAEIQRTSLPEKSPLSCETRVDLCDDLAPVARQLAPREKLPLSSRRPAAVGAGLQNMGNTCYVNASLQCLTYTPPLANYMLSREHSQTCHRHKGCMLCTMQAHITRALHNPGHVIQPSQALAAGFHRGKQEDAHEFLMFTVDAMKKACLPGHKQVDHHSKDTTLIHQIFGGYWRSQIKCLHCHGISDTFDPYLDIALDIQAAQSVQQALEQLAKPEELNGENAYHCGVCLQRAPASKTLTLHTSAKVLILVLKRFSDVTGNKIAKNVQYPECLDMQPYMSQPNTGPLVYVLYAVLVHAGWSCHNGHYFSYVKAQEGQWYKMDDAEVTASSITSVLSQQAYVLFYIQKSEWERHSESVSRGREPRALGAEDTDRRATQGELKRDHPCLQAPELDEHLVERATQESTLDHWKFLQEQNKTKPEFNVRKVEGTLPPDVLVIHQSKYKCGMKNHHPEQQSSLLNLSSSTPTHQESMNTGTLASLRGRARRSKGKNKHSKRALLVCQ

Structure (SMILES)	inhibition
CSCC[C@H](NC(=O)N1CCn2c1nc1ccccc12)C(=O)NCc1ccc2c(c1)OCO2	14.2% (inactive)
O=C(c1cnn(-c2ccc(Cl)cc2)n1)c1cccs1	29.5% (inactive)
Cc1ccc(F)cc1NC(=O)CN(C)Cc1ccc2c(c1)OCO2	1.53% (inactive)
Cc1cc(=O)n(CC(=O)NCc2ccccc2Cl)c(N2CCCC2)n1	-2.72% (inactive)
CC(NC(=O)c1ccc2c(c1)OCCO2)c1ccc2c(c1)OCCCO2 (stereo not given)	-21.9% (inactive)
COc1cc(Cl)ccc1-c1nc(-c2cccc(C(=O)N3CCCC3)c2)no1	8.98% (inactive)
Cc1nc(-c2ccc(C(=O)NCc3ccc4c(c3)OCO4)cc2)cs1	29.5% (inactive)
CC(=O)O[C@H]1CC[C@]2(C)[C@H]3Cc4c(cc(-c5cccnc5)oc4=O)O[C@]3(C)CC[C@H]2C1(C)C	1.11% (inactive)
COc1cc2c(c(OC)c1OC)-c1ccc(NCCc3ccc(S(N)(=O)=O)cc3)c(=O)cc1[C@@H](NC(C)=O)CC2	-68.9% (inactive)
CCc1cc(=O)n(CC(=O)NC2CCCC2)c(N2CCOCC2)n1	0.695% (inactive)
CC1(C(=O)NCc2cccc(Cl)c2)Oc2cccnc2NC1=O (stereo not given)	-7.83% (inactive)
Cc1c(-c2nn3c(-c4ccco4)nnc3s2)cccc1[N+](=O)[O-]	67.4% (active)
Cn1c(=O)c2c(nc(N3CCN(C(=O)c4ccco4)CC3)n2CCSc2nc3ccccc3s2)n(C)c1=O	0.301% (inactive)
Cc1cccc(-c2nc(Nc3ccc(O)cc3)c3ccccc3n2)c1	69.2% (active)
O=C(O)COCC(=O)Nc1scc2c1c(=O)oc1ccccc12	15.1% (inactive)
COc1ccccc1CC(=O)Nc1cc(S(=O)(=O)N2CCOCC2)ccc1N1CCN(C)CC1	-26.7% (inactive)
COc1cccc(O[C@@H]2C[C@@H](NC(=O)c3ccnn3C)[C@H](N3CCCC3)[C@H]2O)c1	-13.7% (inactive)
CC(C)Cc1nc2sc3c(N(CCO)Cc4ccccc4)ncnc3c2c2c1COC(C)(C)C2	29.6% (inactive)
CC1CCc2c(cnc3c(C(=O)NCCc4ccccc4)cnn23)C1 (stereo not given)	-1.68% (inactive)
Cc1ccc(NC(=O)CCOc2ccccc2)cc1S(=O)(=O)Nc1ccccc1Cl	39.7% (active)
CC(C)(C)c1nn(-c2ccccc2)c2[nH]c(=O)c(CNCCc3ccccc3)cc12	31.9% (active)
COc1ccc2[nH]c3c(c2c1)CCN1C(=O)N([C@@H](C)C(=O)NCC(=O)O)C(=O)[C@]31C	9.34% (inactive)
CC(C)Cc1noc(CN2CCC3(CC2)CC3c2nnc(-c3cccc(F)c3)o2)n1 (stereo not given)	0.0905% (inactive)
CC(C)(C)C(=O)Cn1c(=O)n(Cc2ccco2)c(=O)c2ccccc21	-6.03% (inactive)
Cc1nn(-c2cccc(F)c2)c2c1c(C)c(CCC(=O)NCc1ccccn1)c(=O)n2C	32.6% (active)
CC(CCc1ccccc1)NC(=O)/C=C/c1cccc([N+](=O)[O-])c1 (stereo not given)	6.91% (inactive)
Cc1nn(-c2ccccc2)c(C)c1S(=O)(=O)N1CCCCC1	3.01% (inactive)

Structure (SMILES)	inhibition
COc1ccc(-c2cnc(SCCNC(=O)c3cccc(F)c3)[nH]2)cc1	-3.6% (inactive)
COc1ccc(-c2noc(CN(C3CCCCC3)S(=O)(=O)c3ccc(OC)cc3)n2)cc1	4.09% (inactive)
CC(C)(C)c1cc2n(n1)CCN(Cc1ccccc1C(F)(F)F)C2	-4.87% (inactive)
O=C(Cn1cnc2c(sc3ccccc32)c1=O)Nc1ccc2c(c1)OCCO2	23.3% (inactive)
Cc1ccc(C)c(S(=O)(=O)N2CCC(c3nc(C(=O)N(C)C)c(C)o3)CC2)c1	-7.71% (inactive)
COCCN(CCOC)S(=O)(=O)c1ccc(C(=O)Nc2sccc2C(N)=O)cc1	7.55% (inactive)
CC(C)Cc1cc(-c2nn3c(-c4ccccc4Cl)nnc3s2)n[nH]1	42.6% (active)
CC1=C2C[C@@H]3C(CN4CCN(c5ccccn5)CC4)C(=O)O[C@@H]3C[C@@]2(C)CCC1 (stereo not given in full)	-3.81% (inactive)
CC(C)CCNC(=O)C1(C)Cn2c(cc3ccccc32)C(=O)N1Cc1ccccc1F (stereo not given)	-0.678% (inactive)
COc1ccc(-c2nc(-c3cccs3)no2)cc1OC	-2.65% (inactive)
CC(=O)N1CCc2cc(S(=O)(=O)Nc3ccccc3N3CCN(C)CC3)ccc21	-8.21% (inactive)
Cc1cccc(-c2noc(Cc3nnc(-c4ccccc4)o3)n2)c1	-20.8% (inactive)
COc1ccc(CN=C2NS(=O)(=O)C(c3ccc(F)cc3)=C2C)cc1OC	66.4% (active)
O=C(c1ncccn1)N1CCCC1c1ncc(Cc2ccccc2Cl)o1 (stereo not given)	0.408% (inactive)
CCSc1nc(-c2ccccc2)nc2sc3c(c12)CC(C)(C)OC3	-11.1% (inactive)
CC(=O)N1CCN(c2cc(N3CCCCC3)nc(C)n2)CC1	-36.6% (inactive)
COc1ccc(-c2cc(C(=O)N3CCCC3c3cc(C)on3)no2)cc1 (stereo not given)	0.23% (inactive)
COc1ccc(-c2ccc(CCC(=O)NCc3ccccc3)o2)cc1	34.6% (active)
CCCCn1c(=O)[nH]c2c(c1=O)CCC2	4.26% (inactive)
Cc1ccccc1-c1nc(-c2cn(CC(=O)Nc3ccccc3)cn2)no1	10% (inactive)
Cc1c(C(=O)NC2CCCCC2)oc2ccccc12	0.0641% (inactive)
CC(CCc1ccccc1)NC(=O)COC(=O)c1ccc2[nH]c3c(c2c1)CCCC3 (stereo not given)	15.2% (inactive)
CN1CCc2c(sc3nc(SCCc4ccccc4)n(-c4ccccc4)c(=O)c23)C1	41.9% (active)
COCCCn1c(=O)c2ccccc2n(Cc2nc(-c3ccccc3)no2)c1=O	-3.49% (inactive)
COc1ccc(-c2noc(-c3cc4c(COC(C)=O)cnc(C)c4oc3=O)n2)cc1	-158% (inactive)
COc1ccccc1CNC(=O)c1c(O)c2cccnc2n(-c2ccccc2)c1=O	-4.34% (inactive)
COC(=O)c1cccc(N(C(=O)c2cnccn2)C(C(=O)NC2CCCCC2)c2ccc(OC)c(OC)c2)c1 (stereo not given)	-9.26% (inactive)

Structure (SMILES)	inhibition
CC(C)c1ccc(NC(=O)CCC(=O)N(c2ccccc2)c2ccccc2)cc1	6.5% (inactive)
c1cncc(-c2nnc3n2C2(CCCCC2)Cc2ccccc2-3)c1	-1.82% (inactive)
CC(=O)N1CCc2cc(C(O)CN3CCN(c4ccccc4)CC3)ccc21 (stereo not given)	47.6% (active)
CC1=C(C(=O)Nc2ccccc2)C(c2cccnc2)n2nc(CCCO)nc2N1 (stereo not given)	-9.97% (inactive)
COC(=O)c1ccc(C(=O)NCC2(O)CCc3ccccc32)cc1 (stereo not given)	-0.0822% (inactive)
O=C(Nc1cc(-c2ccccc2)nn1C1CCS(=O)(=O)C1)c1ccccc1F (stereo not given)	-23.8% (inactive)
N#Cc1ccc(Oc2ncnc3ccccc23)cc1	4.86% (inactive)
O=C(CC1C(=O)OCCN1Cc1ccccc1)Nc1cccc(F)c1 (stereo not given)	-10.1% (inactive)
Nn1c(SCC(=O)Nc2ccccc2F)nnc1-c1n[nH]c2c1CCC2	41.7% (active)
CCS(=O)(=O)c1cccc(C(=O)Nc2c(C(N)=O)oc3ccccc23)c1	41.9% (active)
O=C(Nc1nc2ccc(S(=O)(=O)N3CCOCC3)cc2s1)c1cc2ccccc2oc1=O	34.2% (active)
O=C(NCc1ccc2c(c1)OCO2)C1=CCN(Cc2ccccc2)CC1	-28.1% (inactive)
Cc1nc2c(c(C)c1CCC(=O)Nc1ccccc1F)c(=O)n(C)c(=O)n2C	-0.603% (inactive)
CC(=O)Nc1ccc(-n2cnc(C(=O)NCc3ccc(C)cc3)c2)nc1	64.2% (active)
O=C(Nc1c(C(=O)N2CCOCC2)oc2ccccc12)c1ccccc1F	-1.41% (inactive)
COc1ccc(NC(=O)CSc2cn(CC(=O)N3CCCC3)c3ccccc23)cc1	7.65% (inactive)
CC(C)=CCc1cc(O)ccc1O	4.38% (inactive)
O=C(Nc1ccccc1[N+](=O)[O-])N1CCN(c2ccc3nnc(-c4ccccc4)n3n2)CC1	12.5% (inactive)
Cc1nnc(C(=O)Nc2ccc(C(=O)NCc3ccccc3C)cc2)s1	68.1% (active)
COc1ccc(C2=Nc3ncnn3C2=NCc2ccc(F)cc2)cc1OC	-4% (inactive)
O=c1c2cnc(N3CCOCC3)nc2ccn1CCc1ccccc1	71.6% (active)
O=C(Cc1ccc(Cl)cc1)NCC(=O)Nc1nc2ccccc2[nH]1	53.7% (active)
CC(=O)c1ccc(NC(=O)C(C)Sc2nnc(COc3ccc(C)cc3)n2Cc2ccccc2)cc1 (stereo not given)	7.66% (inactive)
O=C(NC1CC1)C1CCN(c2ncccc2-c2nc(-c3ccccc3)no2)CC1	17.4% (inactive)
COc1cc(OC)cc(C(=O)Nc2ccc(S(=O)(=O)Nc3cc(C)on3)cc2)c1	3.28% (inactive)
CC1COc2ccccc2N1C(=O)c1ccc(F)cc1 (stereo not given)	0.747% (inactive)
